Out of some 420,000 compounds screened, about 64,000 (15%) were called active. Not shown: some 27% with an inconclusive outcome. Calls follow the shape of the dose curve; as a rule, active = well fitted inhibition curve with a large enough effect; inconclusive = small, poorly fitted or top-dose-only effect; inactive = flat fitted curve, though single readings scatter. The list is a sample of the results.
test: qHTS for Inhibitors of human tyrosyl-DNA phosphodiesterase 1 (TDP1): qHTS in cells in absence of CPT; conditions: DT40 Tdp1-/- hTDP1 cells, no CPT, ATP luminescence, 48 h; activity change, negative = growth inhibition: at 46.2 µM (top of the series); also: nearly all actives have a fitted effect of over 55% in size
Method in brief: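 A cellular qHTS used chicken DT40 cells lacking endogenous Tdp1 but carrying stably transfected human TDP1. Compounds were applied without camptothecin, and cell growth kinetics were judged by ATP-dependent luminescence after ≥48 hr.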
% is scaled to controls: 0 for no effect and ±100 for the full control effect; potency is read from the fitted curve at half-maximal effect.

Row | Compound | activity change, negative = growth inhibition | Potency
1 | COC(=O)c1cc(NC(=O)c2ccco2)ccc1N1CCOCC1 | -17.8% (inactive) | 
2 | Cc1onc(-c2ccccc2Cl)c1C(=O)OCc1nnc(-c2ccccc2)o1 |  | 23.1 µM (active)
3 | CC(C)c1ccc(/C=C/C(=O)NCCCN2CCOCC2)cc1 |  | 20.6 µM (active)
4 | CCN(CC)CCCSc1nc2ccccc2s1 | -17.6% (inactive) | 
5 | Cc1ccccc1Cn1c(=O)[nH]c2ccccc21 | -22.8% (inactive) | 
6 | COc1ccccc1CNC(=O)CSc1nc(=O)n(Cc2ccncc2)c2c1CCC2 |  | inactive
7 | COc1ccc(NC(=O)CCn2ccnc2)c(OC)c1 | -19.5% (inactive) | 
8 | CCCCC1=CC2=CC(=O)C(C)(OC(=O)CC)C(=O)C2=CN1CCCOC(C)C (stereo not given) | 5.48% (inactive) | 
9 | COc1ccc(NC(=O)C2CCCN(S(=O)(=O)c3cccc4cccnc34)C2)cc1 (stereo not given) | -42.5% (inactive) | 
10 | CCCOC(=O)Nc1ccccc1C(N)=O | -26.5% (inactive) | 
11 | COc1ccc(C(C)=O)cc1CSc1nc2nc(C)cc(C)n2n1 | -4.09% (inactive) | 
12 | C[C@]12CC[C@H](O)CC1=CCC1C2CC[C@@]2(C)C1CC[C@@H]2NC(=O)CCC(=O)O (stereo not given in full) | -8.9% (inactive) | 
13 | Cc1cccc(OP(=O)(Nc2c(C)n(C)n(-c3ccccc3)c2=O)Oc2cccc(C)c2)c1 | -7.24% (inactive) | 
14 | CCC1=NN2C(=N)/C(=C/c3cc(C)n(-c4ccccc4)c3C)C(=O)N=C2S1 | 9.47% (inactive) | 
15 | COc1ccccc1CCNC(=O)CN1C(=O)NC2(CCCC2)C1=O | -9.82% (inactive) | 
16 | COc1cccc(CNC(=O)C2CCN(S(=O)(=O)c3cccc4cccnc34)CC2)c1 | -14.2% (inactive) | 
17 | COc1cc(C2CC(=O)N3CN(Cc4ccccc4)CSC3=C2C#N)ccc1OCc1ccccc1 (stereo not given) | -22% (inactive) | 
18 | O=C(c1ccc2c(c1)N(Cc1ccc(F)cc1)C(=O)CS2)N1CCOCC1 | 1.02% (inactive) | 
19 | CCOCCCN1C(=O)C2C(C(=O)Nc3ccc(OCC)cc3)C3C=CC2(O3)C1C(=O)NC1CCCCC1 (stereo not given) | -14.8% (inactive) | 
20 | N#CCCN(C(=O)COC(=O)c1ccc2c(c1)OCCO2)c1ccccc1 | -5.69% (inactive) | 
21 | COc1ccc(CN2CCCC(N3CCc4ccccc4C3)C2)c(O)c1 (stereo not given) | -21.1% (inactive) | 
22 | CC(C)C[C@H](NC(=O)N1CC(=O)Nc2ccccc21)C(=O)N[C@H](Cc1ccccc1)C(=O)O | 6.12% (inactive) | 
23 | COc1ccc(CN2CCCC(C(=O)N3CCCCC3)C2)cc1 (stereo not given) | -15.9% (inactive) | 
24 | COc1ccc(NS(=O)(=O)c2ccc(C)c(C(=O)N(C)Cc3ccc(OC)cc3OC)c2)cc1 |  | 18.4 µM (active)
25 | CN1C(=O)c2ccc(NC(=O)c3c(F)c(F)c(F)c(F)c3F)cc2C1=O | -20.5% (inactive) | 
26 | O=C(Nc1ccccc1)N1CCN(Cc2ccccc2)CC1 | -9.74% (inactive) | 
27 | COc1cc(C2CC(=O)c3cnc(NC(C)=O)nc3C2)cc(OC)c1OC (stereo not given) | 3.54% (inactive) | 

Row | Compound | activity change, negative = growth inhibition | Potency
28 | COc1cc(OC)c(C(=O)Nc2ccc(N(C)C)cc2)cc1OC | -23.2% (inactive) | 
29 | C[C@@H]1CC2=C(C(=O)OC(C)(C)O2)[C@@H](C2CC2)O1 | -9.87% (inactive) | 
30 | O=C(CN(CC1CCCO1)C(=O)CNS(=O)(=O)c1ccccc1)NCc1ccccc1 (stereo not given) | -29.5% (inactive) | 
31 | CCNS(=O)(=O)c1ccc(CCC(=O)N2CCN(c3cc(Cl)ccc3C)CC2)cc1 |  | 11.6 µM (active)
32 | CCn1c(COc2ccccc2)nnc1SCC(=O)NCc1ccco1 | -37.1% (inactive) | 
33 | CC(=O)Nc1ccc(S(=O)(=O)NC(C)C(=O)OCC(=O)NC2CCCC2)cc1 (stereo not given) |  | inactive
34 | O=C(NCc1ccc2c(c1)OCO2)c1sccc1Br | -12.3% (inactive) | 
35 | COc1ccc(CCNc2cc(N3CCN(C(=O)c4ccccc4OC)CC3)ccc2[N+](=O)[O-])cc1OC |  | 9.2 µM (active)
36 | CC(=O)N1N=C(c2ccccc2)OC1c1cccnc1 (stereo not given) | -18.3% (inactive) | 
37 | CN(C)S(=O)(=O)c1ccc(Oc2ccc(S(=O)(=O)N(C)C)cc2)cc1 |  | 18.4 µM (active)
38 | CCCCc1ccc(S(N)(=O)=O)cc1 | 4.03% (inactive) | 
39 | Cc1cn(C)c(CC(=O)NCc2ccccc2)c1C(=O)O | 10% (inactive) | 
40 | COc1ccccc1CC1(C)C(=O)Nc2ccc(OC(F)(F)F)cc21 (stereo not given) | -55.2% (inactive) | 
41 | Fc1ccc(COc2ccc(-c3nnco3)cc2)cc1 | -10.2% (inactive) | 
42 | COc1ccc(OC)c(Cc2nnc(CCC(=O)NC3CCCC3)o2)c1 | 3.2% (inactive) | 
43 | O=C(Nc1nc2ccc(S(=O)(=O)N3CCCC3)cc2s1)C1CCCO1 (stereo not given) | -18.9% (inactive) | 
44 | CCCN(CCC)c1ccc(C(O)c2nnc(-c3ccccc3)o2)cc1 (stereo not given) | -2.41% (inactive) | 
45 | CCn1cc(C(=O)N2CCN(c3cc(Cl)ccc3C)CC2)c(=O)c2cc(S(=O)(=O)N3CCCC3)ccc21 |  | 25.9 µM (active)
46 | CCOC(=O)Cc1csc(NC(=O)C(C)(C)C)n1 |  | inactive
47 | COC(=O)[C@]1(C)N[C@H](c2ccc(-c3ccc(Cl)c(Cl)c3)cc2)[C@@H]2C(=O)N(C)C(=O)[C@@H]21 |  | 16.4 µM (active)
48 | COc1cccc(N2CC(NS(=O)(=O)c3ccc(Cl)cc3)CC2=O)c1 (stereo not given) | -18.3% (inactive) | 
49 | O=C(Nc1ccccc1)c1ccc(NC(=O)c2cccs2)cc1 | 2.02% (inactive) | 
50 | CC(C)c1ccc(OCC(O)CN2CCN(c3ccccn3)CC2)cc1 (stereo not given) |  | 10.3 µM (active)
51 | COc1ccc(NC(=O)CC2C(=O)NC3CCCCC3N2C(=O)c2ccc(F)cc2)cc1 (stereo not given) | -19.5% (inactive) | 
52 | Nc1nc2ncccn2c1-c1ccccc1 | 0.245% (inactive) | 
53 | Cc1cc(C)cc(NS(=O)(=O)c2ccc(-c3cc(C)no3)s2)c1 |  | 2.59 µM (active)
54 | CN(C)c1nc2n(c(=O)n1)CCO2 | -3.42% (inactive) | 

Row | Compound | activity change, negative = growth inhibition | Potency
55 | O=C(NNC(=S)NCCCN1CCOCC1)c1ccncc1 | 3.65% (inactive) | 
56 | COc1ccc(-c2csc3ncnc(N4CCN(S(=O)(=O)c5ccccc5C#N)CC4)c23)cc1 |  | 16.4 µM (active)
57 | COc1ccc(C2OC(CCc3ccccc3)Cc3[nH]c(=S)[nH]c(=O)c32)cc1 (stereo not given) |  | 18.4 µM (active)
58 | CC(C)c1cc(Cn2c3ccccc3c(=O)n2C(C)Cn2cc(C3CC3)nn2)on1 (stereo not given) | 6.1% (inactive) | 
59 | Cc1cc(C)c(S(=O)(=O)N(C)CC(=O)NCC2CCCO2)c(C)c1 (stereo not given) | -13.3% (inactive) | 
60 | CC(=O)Nc1ccc(SCC(=O)NC(=O)c2ccc(Cl)cc2)cc1 | -7.14% (inactive) | 
61 | CC(C)(C)c1ccc(NC(=O)COC(=O)CCc2nc3ccccc3c(=O)[nH]2)cc1 | -21.3% (inactive) | 
62 | COc1ccc(COCC(O)CN2CCC(C(N)=O)CC2)cc1 (stereo not given) | -4.64% (inactive) | 
63 | O=C(c1cccs1)N(C(=O)c1cccs1)c1ccccn1 | -1.91% (inactive) | 
64 | CCOc1ccc2nc(N3CCC(C(=O)Nc4cc(C)ccc4C)CC3)sc2c1 |  | 16.4 µM (active)
65 | O=C1NC[C@@H](CCCCN2CCN(CCc3ccc(O)cc3)C(=O)C2=O)N(CC2CCCCC2)C1=O | -13.4% (inactive) | 
66 | CCOC(=O)c1ccccc1NC(=O)c1sc2nc(-c3ccc(F)cc3)cn2c1C | -0.672% (inactive) | 
67 | CC1CC2=C(CC1/C=N/NC(N)=S)C(C)(C)CCC2 (stereo not given) |  | 3.26 µM (active)
68 | Cc1ccccc1-n1c(SCC(=O)Nc2cccc3ccccc23)nc(O)cc1=O | 18.6% (inactive) | 
69 | CSCCC(NC(=O)COc1ccccc1)C(=O)N1CCN(c2cccc(C(F)(F)F)c2)CC1 (stereo not given) |  | 13 µM (active)
70 | CCCCCNC(=O)C1C(=O)Nc2ccccc2C(=O)N1C(C)(C)C (stereo not given) | -8.99% (inactive) | 
71 | Cc1nc2ccccn2c1C(=O)NN=C1CCN(C)CC1 | 12% (inactive) | 
72 | CCC1CO/C(=C(\C(=C(Cl)Cl)N2CCOCC2)[N+](=O)[O-])N1 (stereo not given) | 8.25% (inactive) | 
73 | O=C(Nc1ccc(Br)cn1)c1ccc([N+](=O)[O-])cc1Cl | -27.6% (inactive) | 
74 | COc1ccc(-c2nnc(SCc3cccnc3)o2)cc1 | -15.2% (inactive) | 
75 | O=C(Nc1cc(C(F)(F)F)ccc1Cl)c1cc(C2CC2)on1 | -2.31% (inactive) | 
76 | Cc1ccc(OCC(=O)Nc2ccc(-c3nc4ncccc4o3)cc2)cc1 | -27.8% (inactive) | 
77 | CC(C)(C)NCc1cc(Br)ccc1OC1CCCC1 |  | 16.4 µM (active)
78 | Oc1cccc2ccc(/C=C/c3ccc(Br)s3)nc12 |  | 0.082 µM (active)
79 | COc1ccc(/C=C/C(=O)c2ccc(NS(=O)(=O)c3ccc(C)cc3)cc2)cc1O |  | 20.6 µM (active)
80 | Fc1ccc(-c2ccc(CNCc3ccccn3)o2)cc1Cl |  | 20.6 µM (active)
81 | CC(=O)Cc1nsc(NC(=O)c2csc3c2CCCC3)n1 | -18.5% (inactive) | 

Row | Compound | activity change, negative = growth inhibition | Potency
82 | CCOC(=O)c1cccc(NC(=O)c2cc(CN3CCCC3)on2)c1 | 0.305% (inactive) | 
83 | Cc1ccc(NC(=O)CCC(=O)c2ccc(Br)cc2)cc1 | 8.36% (inactive) | 
84 | CCC(C)NC(=O)C1c2ccccc2C(=O)N1Cc1ccccc1 (stereo not given) | 14.2% (inactive) | 
85 | CCOc1ccc(/C=C(/NC(=O)c2ccccc2)C(=O)NCCC(=O)O)cc1 | -1.02% (inactive) | 
86 | COc1ccc(-c2nc3cnc(OC)nc3n(Cc3ccc(F)cc3)c2=O)cc1 | -15% (inactive) | 
87 | NC(=O)c1nnsc1-c1ccc(-c2snnc2C(N)=O)cc1 | 1.83% (inactive) | 
88 | Cc1ncc([N+](=O)[O-])n1CCOC(=O)c1ccc(Br)cc1 | -19.1% (inactive) | 
89 | CCC(C)Cn1c(O)cc2nn(-c3nc4ccccc4s3)c(=O)c-2c1C (stereo not given) |  | 18.4 µM (active)
90 | O=C(COc1ccccc1F)NNC(=O)c1ccc(N2CCCCC2)c([N+](=O)[O-])c1 | -82% (inactive) | 
91 | Cc1ccc(CN2CCN(Cc3cn(C)nc3-c3ccccc3)CC2CCO)o1 (stereo not given) | -4.56% (inactive) | 
92 | CCOC(=O)C1CCN(S(=O)(=O)c2c(C)noc2C)CC1 | 21.5% (inactive) | 
93 | Cc1ccnc(N2CCC(C(=O)NC3CCCCCC3)CC2)n1 | -5.99% (inactive) | 
94 | CC(OC(=O)CNC(=O)c1ccc(Cl)c([N+](=O)[O-])c1)C(=O)NCc1ccco1 (stereo not given) | 0.37% (inactive) | 
95 | O=c1cc(CO)oc(C(Nc2cccc(C(F)(F)F)c2)c2ccccn2)c1O (stereo not given) | -7.37% (inactive) | 
96 | Cc1cc(C)c(S(=O)(=O)N2C=CC(C(F)(F)F)=NCC2)c(C)c1 | -29.9% (inactive) | 
97 | NNc1cccc(C=Cc2ccccc2)cc1=O |  | 1.64 µM (active)
98 | Cc1ccccc1OCC(=O)Nc1ccc(N2CCN(C(=O)C(C)C)CC2)c(Cl)c1 |  | 6.51 µM (active)
99 | CCCCCCCC1(C)NC(=O)N(CC(=O)Nc2cc(C)on2)C1=O (stereo not given) | -2.67% (inactive) | 
100 | O=C(CNC(=O)c1cc(=O)[nH]c2ccccc12)Nc1ccc(F)c(F)c1 | 9.3% (inactive) | 
101 | COCCCN1C(=O)c2ccc(C(=O)Nc3ccc(OC)cc3OC)cc2C1=O | 3.04% (inactive) | 
102 | C[C@@H](O)c1nc2ccccc2n1N | 10.4% (inactive) | 
103 | CCCCOc1ccc(C(=O)NCc2ccncc2)cc1 | -49% (inactive) | 
104 | CC(C)n1cnc2c(Nc3cccc(Cl)c3)nc(N(CCO)CCCO)nc21 |  | 14.6 µM (active)
105 | Cn1c(-c2ccc(C(=O)c3ccccc3)s2)nc2ccccc21 | -29.8% (inactive) | 

Source: PubChem BioAssay AID686978 (National Center for Advancing Translational Sciences (NCATS), 2013)
